# Source: PubChem BioAssay (National Center for Advancing Translational Sciences (NCATS))
# Rows were chosen to be rich in hits. Some 17% of all compounds tested hit in one or more screens of this group.
# TDP1 inh: TDP1 (human) enzyme inhibition; Q9NUW8; recombinant TDP1, AlphaScreen DNA substrate cleavage; Potency, µM (highest dose often 130 µM), hits mostly inhibitors; 350,000 tested, 0.28% active; note: nearly all actives have a fitted effect of over 40% in size
#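 Recombinant human Tdp1 (E. coli-expressed, 1 nM final) preincubated with compounds 15 min at room temperature, then 5'-biotin/3'-phosphotyrosine-FITC DNA substrate (15 nM final) added for 5 min. AlphaScreen beads (10 ug/ml final) added 10 min; cleavage lowers signal.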
# ClpP mod: qHTS Assay for Activators of ClpP; purified B. subtilis ClpP, FRET peptide cleavage, 20 min; Potency, µM (series often up to 57.5 µM); 340,000 tested, 1.9% active; AID 651965, 2013; active = well fitted falling curve with a large enough effect; inconclusive = small, poorly fitted or top-dose-only effect; inactive = no such curve, though single readings can be large or run the other way; note: the source files actives as falling curves though it sought activators and does not explain the sign; nearly all actives have a fitted effect of over 65% in size
# Target sequence (P80244 whole entry, looked up): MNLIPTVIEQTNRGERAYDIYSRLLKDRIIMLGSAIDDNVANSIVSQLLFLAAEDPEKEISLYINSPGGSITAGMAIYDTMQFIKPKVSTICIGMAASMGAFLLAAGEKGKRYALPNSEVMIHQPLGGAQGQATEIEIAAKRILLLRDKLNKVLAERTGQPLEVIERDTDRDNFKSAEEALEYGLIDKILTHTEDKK
#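 Buffer: 100 mM Tris/HCl pH8, 100 mM KCl, 0.05% low protease BSA, 2.5% glycerol, 0.01% Tween-20. ClpP 10 microg/mL final; 20 min RT; delta FRET normalized to ADEP and DMSO controls.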
# DT40 TDP1 no CPT: qHTS for Inhibitors of human tyrosyl-DNA phosphodiesterase 1 (TDP1): qHTS in cells in absence of CPT | DT40 Tdp1-/- hTDP1 cells, no CPT, ATP luminescence, 48 h | Potency, µM (highest dose often 46.2 µM), most hits filed as inhibitors | 420,000 tested, 15% active | AID 686978, 2013; note: nearly all actives have a fitted effect of over 55% in size
#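 DT40 Tdp1-/-;hTDP1 cells, no CPT (DMSO vehicle only), 400 cells/well; compounds pin-transferred; ≥48 hr, 37 °C; CellTiter-Glo 30 min RT dark, luminescence read.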
# DT40 TDP1 CPT: DT40-hTDP1 cell growth loss with CPT; Potency, µM (top dose mostly 46.2 µM), usual class: inhibitors; chicken DT40 Tdp1-/-;hTDP1 cells + 20 nM CPT, ATP luminescence, 48 h; 420,000 tested, 12% active; AID 686979; note: nearly all actives have a fitted effect of over 55% in size
#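 Chicken DT40 Tdp1-/- cells complemented with human TDP1, 400 cells/well, exposed to compounds plus 20 nM camptothecin for at least 48 h at 37 C; viability read as ATP content by CellTiter-Glo luminescence.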
# Hits are given with their value; i = inactive; ? = inconclusive; nt = no result given; ! = not active in a repeat; [ ] = remark or other dose. Unless noted, calls come from the whole dose curve; as a rule, active = well fitted curve in the direction sought with a large enough effect; inconclusive = small, poorly fitted or top-dose-only effect, or another doubt; inactive = no such curve, though single readings can be large; an effect the other way counts as inactive or inconclusive.
SMILES,TDP1 inh,ClpP mod,DT40 TDP1 no CPT,DT40 TDP1 CPT
COc1cc(CNC(=O)c2ccc3nc(CCc4ccccc4)oc3c2)cc(OC)c1OC,i,i,20.6µM,20.6µM
COc1ccc(C(=O)Nc2ccc(N3CCCC3)cc2)cc1OC,i,nt,?,?
Cc1cccc(C)c1NC(=O)c1cc(S(=O)(=O)N2CCCc3ccccc32)ccc1F,i,i,4.11µM,10.3µM
COc1ccccc1CNc1ncnc2onc(-c3ccc(F)cc3)c12,i,i,i,i
CC(C)c1cc(CNC(=O)c2cc(COc3cncc(Cl)c3)on2)on1,nt,i,18.4µM,?
COc1ccccc1C(=O)Nc1ccc2c(c1)nc(CN1CCCCC1)n2C,i,i,23µM!,?
COc1ccc(-c2nc(Cn3c(SCc4cccc(Cl)c4)nc4ccncc43)c(C)o2)cc1,i,i,?,23µM
CC(=O)c1cc(-c2ccccc2)n(CCC(=O)NC(C)c2ccccc2)c1C (centres undefined),i,i,?,?
C=C1C(=O)[C@]23C[C@H]1CC[C@H]2[C@]1(C)[C@@H](O)CC[C@@](C)(C(=O)O)[C@H]1C[C@@H]3O,nt,i,2.9µM,2.3µM
O=C(CCl)Nc1cccc2ncccc12,i,i,9.2µM,8.2µM
C#CCn1c(=O)c2c(nc(/C=C/c3cccc(OC)c3)n2C)n(CCCO)c1=O,i,nt,nt,nt
CCN(C(=O)CN1C(=O)CN(C)C1=O)c1cccc2ccccc12,i,nt,?,12µM
COc1ccc(C2=CC(=O)C[C@H](c3ccc(Cl)cc3)C2)cc1,i,i,?,16.4µM
Cc1ccc(OCC(=O)Nc2cccc(-c3nnc(-c4ccccc4)o3)c2)cc1,i,i,16.4µM,16.4µM
Cc1cc(C)cc(Oc2ccccc2C=O)c1,i,i,4.61µM,5.8µM
COc1ccc2oc(=O)c(-c3csc(Nc4cccc(O)c4)n3)cc2c1,i,i,16.4µM,?
COc1cc(C2c3c(oc4ccc(C)cc4c3=O)C(=O)N2c2cc(C)ccn2)cc(OC)c1OC (centres undefined),i,nt,nt,nt
Cc1ccc(S(=O)(=O)N(CC2CO2)c2ccccc2[N+](=O)[O-])cc1 (centres undefined),i,nt,?,12µM
COc1ccc(CC(=O)NCCS(=O)(=O)N2CCN(c3ccccc3F)CC2)cc1OC,i,i,?,?
CCOc1ccc(CCNC(=O)COn2nnc3ccc(S(=O)(=O)N4CCOCC4)cc32)cc1OCC,i[0.505 µM],nt,i,i
Cn1c(=O)c2c(nc(CN3CCN(c4ccccc4)CC3)n2CCc2ccccc2)n(C)c1=O,nt,i,23µM,23µM
CC(=O)C1=CCC(c2ccccc2Cl)N(S(=O)(=O)c2ccc(C)cc2)C1 (centres undefined),nt,i,?,?
COc1cccc(NC(=O)Cn2c(=O)n(Cc3ccco3)c(=O)c3cc(OC)c(OC)cc32)c1,i,28µM,i,i
N#CC(C#N)=C1NC2(CCCCC2)Cc2ccccc21,nt,i,i,i
CCOc1ccc(N2CC(C(=O)Nc3ncccc3C)CC2=O)cc1 (centres undefined),i,17.8µM,i,i
SMILES,TDP1 inh,ClpP mod,DT40 TDP1 no CPT,DT40 TDP1 CPT
O=C(NCc1ccc2c(c1)CCN2C(=O)c1ccccc1)c1ccc(Br)o1,i,i,?,?
O=C1Nc2cc(Cl)ccc2Oc2cc(Oc3ccccc3)ccc21,i,i,20.6µM,?
CN1CCN(CCOc2cccc(Cl)c2)CC1,i,i,i,i
N#Cc1ccccc1S(=O)(=O)Nc1ccc2c(c1)C(=O)OC2,i,i,i,i
COCCCNC(=O)c1sc2nc(C)c(C(=O)Nc3ccc(C)cc3C)c(-c3ccccc3Cl)c2c1N,i,i,?,?
CCCc1c(Cc2cccc(F)c2)ncn1Cc1cccc(-c2ccccc2)c1,nt,i,3.7µM,3.3µM
N[C@@](C(=O)O)(c1ccc(P(=O)(O)O)cc1)C1CC1,i,nt,i,i
COc1ccccc1CCc1nnc(CCC(=O)NCC[C@@H]2C[C@@H]3C=C[C@H]2C3)o1,i,nt,18µM,15µM
Cc1ccc(Cl)cc1NC(=O)c1oc2ccc(S(=O)(=O)N3CCCCCC3)cc2c1C,i,i,i,i
O=C(C(=O)N1CCN(c2ccccc2Cl)CC1)c1c[nH]c2ccccc12,i,i,?,?
Cn1c(N)c(C#N)c(C#N)c1-c1ccccc1,i,i,i,i
O=C(N/N=C/c1ccc[nH]1)c1cccnc1,i,i,6.51µM,14.6µM
CC(C)(C)CC(C)(C)c1ccc(OCOCCOCCO)c(Cc2cc(C(C)(C)CC(C)(C)C)cc(Cc3cc(C(C)(C)CC(C)(C)C)ccc3OCOCCOCCO)c2OCOCCOCCO)c1,i,nt,nt,nt
CCNC(=S)Nc1ccc(Cl)c(C(F)(F)F)c1,i,i,23.1µM,i
CCc1cccc(NC(=O)CSc2nc(C)cs2)c1,nt,i,i,i
O=C(c1ccc(-c2ccccc2)cc1)C1CCCN(Cc2ccncc2)C1 (centres undefined),i,nt,?,16µM
Cc1ccc(NC(=O)c2cc(S(=O)(=O)N3CCc4ccccc43)ccc2F)cc1Cl,i,i,5.8µM,4.11µM
CC(=O)N1CC=CC1(CC(C)C)C(=O)NCCN1CCOCC1 (centres undefined),i,i,i,i
CC(C)CCN(Cc1ccco1)S(=O)(=O)c1csc(C(N)=O)c1,i,i,23µM,18µM
CCOC(=O)c1cnn2c1[nH]c(=O)c1ccccc12,i,3.5µM,i,i
Cn1c(=O)c2c(nc(NCc3ccccc3)n2Cc2ccc(Cl)c(Cl)c2)n(C)c1=O,nt,i,7.3µM,8.2µM
O=C(N/N=C/c1c[nH]c2ccccc12)c1ccn(Cc2ccc(Cl)cc2Cl)n1,i,i,?,i
CCc1ccccc1NC(=O)NCc1cccnc1,i,i,i,i
COc1ccc2nc(C)cc(SCC(=O)N/N=C/c3ccc(O)c(O)c3)c2c1,i,nt,29µM,?
N#Cc1nc(-c2ccc(F)cc2)oc1N1CCCCC1,nt,i,i,?
COC(=O)NC(c1cccc(F)c1)[C@]1(C(C)=O)CCCC1=O (some centres undefined),i[21 µM],nt,nt,nt
C[C@@H]1CN(C2CCN(Cc3nc(C(c4ccccc4)c4ccccc4)no3)CC2)C[C@H](C)O1,i,nt,?,i
COc1cc(-c2noc(C3CCCN(C(=O)c4ccccc4)C3)n2)cc(OC)c1OC (centres undefined),nt,i,?,?
O=C(Cn1ncc2c3ccccc3n(Cc3cccc(Cl)c3)c2c1=O)Nc1ccc(F)cc1F,i,i,21µM,29µM
Cc1cccc(C)c1Cn1c(C)c(C(=O)NCc2ccc(C#N)cc2)sc1=O,nt,i,18.4µM,?
